SMN2 splice up: qHTS Assay for Enhancers of SMN2 Splice Variant Expression; Potency, µM (series often up to 46.1 µM), for the others: at the highest dose activity change, positive = activation, hits mostly activators; HEK293 SMN2-luciferase splicing reporter, luminescence, 30-36 h; AID 1458, 2008; 210,000 tested, 2.8% active; further: % of control where 0% means no effect; nearly all actives have a fitted effect of over 55% in size
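qHTS luciferase splicing reporter: luminescence rises when SMN2 exon 7 is included in transfected HEK293 cells. Compound exposure lasted 30-36 h at 37C, with 4.5 mM final sodium butyrate as control, followed by a ONE-Glo read.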
ELG1 genotoxic: qHTS screen for small molecules that induce genotoxicity in human embryonic kidney (HEK293T) cells expressing luciferase-tagged ELG1 | HEK293T ELG1-luciferase reporter, luminescence, 16 h | Potency, µM (series often up to 46 µM), inactives show top-dose activity change, positive = activation, most hits filed as activators | 330,000 tested, 1.3% active; further: % of control where 0% means no effect; nearly all actives have a fitted effect of over 60% in size
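16 hr compound incubation (37 °C, 5% CO2) of HEK293T cells carrying luciferase-tagged ELG1; luciferase then measured by ONE-Glo luminescence after 30 min at RT.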
Rab9 promoter act: qHTS Assay for Rab9 Promoter Activators. Huh7 Rab9 promoter-luciferase reporter, luminescence, 24 h. Potency, µM (top dose mostly 9.22 µM), for the others: at the highest dose activation, negative = inhibition, hits mostly activators. 320,000 tested, 2.8% active. AID 485297, 2010; further: % of control where 0% means no effect; nearly all actives have a fitted effect of over 60% in size
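Using Huh7 cells stably transfected with Rab9 promoter–luciferase, compounds were incubated 24 h at 37 °C, 5% CO2; luciferase luminescence was read 10 min after reagent addition.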
NPC1 prom act: qHTS Assay for NPC1 Promoter Activators. Huh7 NPC1 promoter luciferase reporter, 24 h. Potency, µM (doses to about 9.22 µM), for the others: at the top dose activation, usual class: activators. 320,000 tested, 2.4% active. AID 485313, 2010; further: % of control where 0% means no effect; nearly all actives have a fitted effect of over 60% in size
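Quantitative HTS used a cell-based reporter: Huh7 cells stably bearing the NPC1 promoter upstream of luciferase were treated with compounds for 24 h, and promoter activation was read as luminescence.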
FLuc counter: qHTS profiling assay for firefly luciferase inhibitor/activator using purifed enzyme and Km concentrations of substrates (counterscreen for miR-21 project); Luciferin 4-monooxygenase (Photinus pyralis), P08659; purified FLuc, Km substrates, luminescence inhibition; Potency, µM (highest dose often 57.5 µM), without a hit: at the highest dose activity change, negative = inhibition, actives largely listed as inhibitors; 360,000 tested, 6.9% active;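 further: plate controls were vehicle for no effect and reference inhibitor for full effect; nearly all actives have a fitted effect of over 55% in size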
Target sequence (P08659 whole entry, looked up): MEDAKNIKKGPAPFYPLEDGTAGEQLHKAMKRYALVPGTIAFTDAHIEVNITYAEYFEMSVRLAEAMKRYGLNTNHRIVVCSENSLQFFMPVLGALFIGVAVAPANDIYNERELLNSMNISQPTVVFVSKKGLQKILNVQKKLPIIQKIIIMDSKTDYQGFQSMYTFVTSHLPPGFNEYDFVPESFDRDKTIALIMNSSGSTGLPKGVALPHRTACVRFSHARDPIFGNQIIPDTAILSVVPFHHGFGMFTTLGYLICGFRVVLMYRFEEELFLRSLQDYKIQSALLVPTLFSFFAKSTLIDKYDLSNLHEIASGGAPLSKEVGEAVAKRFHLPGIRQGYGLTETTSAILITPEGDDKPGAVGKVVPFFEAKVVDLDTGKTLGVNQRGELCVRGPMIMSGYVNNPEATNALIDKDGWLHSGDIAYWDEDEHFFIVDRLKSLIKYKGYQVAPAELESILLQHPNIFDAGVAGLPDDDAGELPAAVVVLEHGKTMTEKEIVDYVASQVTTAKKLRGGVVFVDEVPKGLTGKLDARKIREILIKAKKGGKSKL
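Biochemical qHTS of compounds, final roughly 60 µM downward over six points, against 10 nM purified firefly luciferase using Km concentrations of substrates (10 uM D-luciferin, 10 uM ATP) in Tris acetate pH 7.5 buffer; luminescence output.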
ELG1 repair inh: qHTS screen for small molecules that inhibit ELG1-dependent DNA repair in human embryonic kidney (HEK293T) cells expressing luciferase-tagged ELG1 | HEK293T ELG1-luciferase reporter, luminescence, 16 h; DNA damage induced by 5-fluorouridine | Potency, µM (doses to about 46.1 µM), without a hit: top-dose activity change, negative = inhibition, most hits filed as inhibitors | 330,000 tested, 2.3% active | AID 504467, 2011; further: on the % scale 0 is the no-effect control and ±100 the full control effect; nearly all actives have a fitted effect of over 55% in size
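In this reporter screen, reduction of luminescence relative to DMSO vehicle indicated activity. Compounds and 5-fluorouridine were added together to 2,000 cells per well, incubated for 16 hr at 37 °C, then developed with ONE-Glo.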
An asterisk follows results filed as active; ? = inconclusive; · = not tested or not shown. Only some compounds are listed: those with a hit (about 9.3% of all), similar ones and a draw of the others. The call rests on the fitted dose curve; in most records, active means well fitted curve in the direction sought with a large enough effect; inconclusive means small, poorly fitted or top-dose-only effect, or another doubt; inactive means no such curve, though single readings can be large; an effect the other way counts as inactive or inconclusive. Potency means the concentration at half of the fitted maximal effect.

SMILES | SMN2 splice up | ELG1 genotoxic | Rab9 promoter act | NPC1 prom act | FLuc counter | ELG1 repair inh
COc1ccc(NC(=O)CSc2nnc3ccc(-c4ccncc4)nn23)cc1 | · | -24% | -5% | 2% | 3% | 8.2µM*
COc1ccc(C2CC(c3ccc(Cl)cc3)=NN2C(C)=O)cc1 (configuration not stated) | · | 15% | ? | ? | 24µM* | ?
Nc1c2c(=O)oc(-c3ccccc3)cc2nn1-c1ccccc1 | 13µM* | ? | 0.71µM* | ? | 4.8µM* | ?
O=c1[nH]c(/C=C2\C=Nc3ccccc32)c(O)n1Cc1ccccc1F | -18% | -6% | -24% | -11% | -18% | ?
Cc1ccc(S(=O)(=O)N2CCOCC2)cc1C(=O)NC(=S)N1CC(C)OC(C)C1 (configuration not stated) | · | -1% | -4% | -2% | 0% | -6%
Cc1ccc(-n2cc(C(=O)c3ccccc3O)cn2)cc1 | -42% | ? | ? | 0.56µM* | 0.3µM* | ?
Cc1c(NS(C)(=O)=O)cccc1-c1nc2ccccc2s1 | · | · | · | · | 8.5µM* | ·
CN1CCN(c2ccc(NC(=S)NC(=O)/C=C/c3ccco3)cc2)CC1 | · | ? | ? | ? | 24µM* | ?
CCN(CC)c1ccc(/C=N/N2CCOCC2)c(O)c1 | 8.9µM* | ? | 3.5µM* | ? | 13µM* | ?
O=C(Nc1ccc2nc(SCC(=O)N3CCCC3)sc2c1)c1ccccc1F | · | · | · | · | 24µM* | ·
CCCCNC(=S)NNC(=O)c1cc(-c2cccnc2)nc2ccccc12 | · | 0% | 0% | -2% | 15µM* | -2%
CN(C)S(=O)(=O)NCCNc1ccc(C(F)(F)F)cc1[N+](=O)[O-] | 6% | 3% | 2% | -4% | 19µM* | -6%
COc1ccc(NC(=O)CCNS(=O)(=O)c2ccc3c(c2)CCN3C(=O)C2CC2)cc1Cl | · | · | · | · | -10% | ·
COc1ccc(C(=O)NCCS(=O)(=O)NC(C)c2ccccc2)cc1 (configuration not stated) | · | 2% | 3% | -3% | 0% | 11%
Nc1cccc(-n2cccc2)c1 | · | 1% | -3% | -3% | -9% | 0%
Cc1cccc(NC(=O)c2ccc([N+](=O)[O-])cc2Cl)n1 | -6% | -1% | 16% | -1% | -14% | 6%
CNC(=O)c1cc(S(=O)(=O)Nc2ccc(C)cc2C)ccc1C | · | -1% | -3% | -9% | 4% | -6%
COc1cccc(C(=O)Oc2ccc3ccc(=O)oc3c2)c1 | · | 3% | 1% | -6% | 5.4µM* | 9%
O=C(CSc1ccc(-c2nc3ccccc3[nH]2)cn1)Nc1ccc(S(=O)(=O)NC2CC2)cc1 | 44% | 0% | 2% | -1% | 1.5µM* | 10%
COc1ccc(/C(C)=N/Nc2ccc(C(=O)O)cc2)cc1OC | ? | ? | 1.3µM* | 0.63µM* | 6.7µM* | ?
Cn1cccc1C(=O)OCC(=O)Nc1ccc2[nH]c(=O)[nH]c2c1 | · | 4% | · | · | · | ?
CCOc1ccc(CCNC(=O)c2nn(C)c3c2CSc2ccc(C)cc2-3)cc1OCC | · | · | · | · | -2% | ·
COc1cccc(-c2cc(C(=O)Nc3c(C)nn(Cc4ccccc4)c3C)no2)c1 | -55% | -20% | -13% | -5% | 1% | 21µM*
COc1ccc(C(=O)Nc2ccnn2C2CCN(CCC(C)c3ccc(C)o3)CC2)cc1 (configuration not stated) | · | -2% | 0% | -1% | 3% | -1%
COc1ccc(C(=O)Nc2cc(OC)c(Cl)cc2OC)cc1 | 16% | 1% | 9% | 16% | 21µM* | ?
SMILES | SMN2 splice up | ELG1 genotoxic | Rab9 promoter act | NPC1 prom act | FLuc counter | ELG1 repair inh
O=C(CCSc1nnc(-c2ccccc2)o1)N1CCOCC1 | ? | 3% | 3% | 10% | ? | ?
O=C1CN(C(=O)COC(=O)[C@@H]2CCCN2S(=O)(=O)c2ccc(Cl)cc2)c2ccccc2N1 | · | 0% | · | · | · | 7%
Cc1cc(C)c(S(=O)(=O)Nc2ncn[nH]2)cc1C | · | -3% | -8% | 3% | 0% | 1%
Cc1ccc2cc(-c3noc(C4CCCCC4)n3)c(=O)[nH]c2c1 | · | 2% | -1% | 2% | 0% | 0%
CN=C1N(C)C[C@@H]2[C@@H]3C(=O)N(Cc4ccccc4)C(=O)[C@@H]3[C@](Cc3ccccc3)(C(=O)OC)N12 | · | -4% | · | · | · | ?
CCN(CC)S(=O)(=O)c1ccc(NC(=O)CCN2C(=O)C3CC=CCC3C2=O)cc1 (configuration not stated) | · | 0% | 20% | -1% | · | 8%
CCc1cccc(NC(=O)CN(C)S(=O)(=O)c2ccc3c(c2)n(C)c(=O)c(=O)n3C)c1 | -5% | · | · | · | 3% | ·
CCCNc1ccc(-c2nc(-c3ccccn3)no2)cc1[N+](=O)[O-] | · | · | · | · | -1% | ·
CC(C)(C)c1ccc(NC(=O)c2ccc(=O)[nH]n2)cc1 | · | ? | 0.79µM* | 0.71µM* | 3µM* | ?
COc1cc(NC(=O)c2cc(-c3cccc(OC)c3)n[nH]2)cc(OC)c1 | · | · | · | · | 12µM* | ·
COCCNC(=O)NC(=O)CSc1nc(C)c(C)c(C)n1 | -10% | 1% | -4% | -1% | 0% | -6%
Cc1ccc(C(=O)N/C(N)=N/c2nc3ccccc3o2)cc1 | -27% | ? | ? | ? | -15% | ?
CC(C)c1ccc(Nc2cc(C(=O)NC3CCCCC3)c3ccccc3n2)cc1 | -8% | · | · | · | -4% | ·
COc1ccc(C(=O)Nc2ccc(C(=O)N3CCCCC3)cc2)cc1OC | · | 14% | 19% | 16% | 24µM* | ?
O=C1c2ccccc2NC(c2ccc(O)cc2)N1c1ccccc1 (configuration not stated) | · | 11% | ? | 19% | -1% | ?
